Assay outcomes deposited in PubChem BioAssay by The Scripps Research Institute Molecular Screening Center.
TEAD-YAP block – TEAD-YAP interaction inhibition; HEK-TIYL cells, TEAD-Gal4/YAP UAS-luciferase luminescence; inhibition, % at 9.12 µM; hit rate 1.4% among 640,000; in the data active means inhibition above about 32%;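 further: 0% = median of test compound wells and 100% = reference inhibitor wells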
MITF inh – blocks human microphthalmia-associated transcription factor; AlphaScreen MITF homodimerization, bead proximity signal; inhibition, % at 2.6 µM; hit rate 0.91% among 650,000; in the data active means inhibition above about 50%;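 further: 0% = vehicle wells with protein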
FBW7 activator – human FBW7 E3 ligase activation, primary screen; Q969H0; hit rate 0.13% among 650,000; AID 1259310; AlphaScreen FBW7–phospho-cyclin E peptide binding, activator screen; normalized activity (activation), % at 26.1 µM; in the data active means normalized activity above about 1.9%;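 further: purified mutant Fbw7 with reduced substrate affinity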
GPR151 activ – human GPR151 activation | Q8TDV0 | PathHunter beta-arrestin GPR151 cells, luminescence | activation, % at 11.2 µM | hit rate 1% among 650,000; in the data active means activation above about 4.9%;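 further: 0% = median of compound wells and 100% = cells with positive control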
GPR151 confirm – confirmation of human GPR151 activators. shares compounds with GPR151 activ. GPR151 PathHunter beta-arrestin cells, luminescence, 90 min; % of EA-reagent control over plate median. 6,700 tested, under 10 active. activation, % at 11.2 µM. AID 1508609;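 active means mean percent activation across replicates above the confirmation screen cutoff of 4.91%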
GPR119 ag – GPR119 activation, counter-screen for GPR151 activators; shares compounds with GPR151 activ; GPR119 PathHunter beta-arrestin cells, luminescence, 90 min; 0 = compound-well median, 100 = enzyme-acceptor control; activation, % at 11.2 µM; hit rate 0.3% among 6,700; AID 1508611;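 active means mean percent activation in the counterscreen above 29.09%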;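 further: counterscreen on off-target GPR119 to flag nonselective hits from the GPR151 activator screen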
Target sequence (Q8TDV5 whole entry, looked up): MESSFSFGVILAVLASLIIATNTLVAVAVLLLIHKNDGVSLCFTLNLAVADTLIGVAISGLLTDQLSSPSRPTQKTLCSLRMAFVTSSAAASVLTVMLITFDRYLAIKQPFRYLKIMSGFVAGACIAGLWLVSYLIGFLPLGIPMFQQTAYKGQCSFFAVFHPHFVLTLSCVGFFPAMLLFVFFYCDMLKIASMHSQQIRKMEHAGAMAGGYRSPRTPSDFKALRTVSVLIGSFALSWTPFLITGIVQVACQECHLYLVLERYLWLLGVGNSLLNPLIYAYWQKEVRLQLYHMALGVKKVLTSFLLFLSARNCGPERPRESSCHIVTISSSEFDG
The depositor's hits bear a star; . = no result given; ! = a repeat was not active. This is a sample that favours compounds with a hit; in the whole collection about 3.5% have one here.

SMILES	TEAD-YAP block	MITF inh	FBW7 activator	GPR151 activ	GPR151 confirm	GPR119 ag
COc1ccc(-c2cccc(C(=O)NCc3ccc4c(c3)OCO4)c2)cc1	1.1	-3.2	-0.2	0.2	.	.
O=c1/c(=C\c2ccc(-c3ccc(F)cc3F)o2)sc2nc3ccccc3n12	0.1	10.8	0.0	0.7	.	.
O=S(=O)(NCc1nc(-c2cccnc2)n[nH]1)c1ccccc1F	-0.1	7.7	0.0	-0.8	.	.
COc1ccc(-c2noc(CSc3nc(N)c(-c4ccccc4)c(=O)[nH]3)n2)cc1OC	5.5	-11.5	-0.1	5.7*	-0.3	-1.1
NS(=O)(=O)c1ccc(CCNC(=O)c2ccc(Br)cc2)cc1	5.5	2.8	0.5	-1.0	.	.
Cc1ccc(C(=O)Nc2ccc(F)c([N+](=O)[O-])c2)o1	2.7	16.8	0.0	5.4*	-0.2	-6.7
FC(F)(F)c1ccc(Cn2cnc3c(Nc4ccc(N5CCOCC5)cc4)nc(Cl)nc32)cc1	4.3	-0.9	0.0	6.9*	0.6	-2.3
CCN1c2ccc(C(C)=O)cc2NC1(C)CC (stereo not given)	-3.5	17.7	1.2	-0.6	.	.
C[C@@H]1CC[C@H]2C(=O)O[C@@H](COc3ccc(C(C)(C)C)cc3)CN2[C@@H]1c1ccc(Br)cc1	.	16.8	-0.1	5.4*	-0.6	-9.0
COc1ccc([N+](=O)[O-])cc1N=Cc1cccc([N+](=O)[O-])c1	-3.3	3.7	0.0	-1.3	.	.
CCN(C1=C(Cl)C(=O)N(c2ccccc2)C1=O)c1ccccc1	6.1	7.3	-0.2	-0.2	.	.
CCOc1ccc(NC(=O)COC)cc1	-13.1	2.4	0.1	5.4*	0.6	5.8
CCC(C)OC(=O)C1=C(C)NC2=C(C(=O)CC(c3ccc(Cl)cc3)C2)C1c1ccc(OC)cc1OC (stereo not given)	3.2	7.7	0.1	0.0	.	.
COCCNC(=O)CN1C(=O)COc2ccc(Cl)cc21	-0.7	4.9	-0.1	7.8*	-0.2	3.6
O=C(c1ccco1)N1CCC(Cn2c(COc3ccccc3)nc3ccccc32)CC1	-23.4	12.8	-0.2	7.5*	0.3	-11.1
C/C(=N/NC(=O)Cc1ccc(Cl)cc1)c1ccccn1	6.3	3.8	0.1	0.5	.	.
CC(C)CCN1CCNC(=O)C1CC(=O)N(Cc1nccn1C)C(C)C (stereo not given)	4.7	5.3	-0.1	5.8*	-0.6	-3.9
COc1cc(CN2CCC(n3nccc3NC(=O)Cc3ccccc3)CC2)cc(OC)c1	4.8	-2.9	-0.2	2.4	.	.
CCOCCn1c(=NC(=O)C2CC2)sc2cc(S(C)(=O)=O)ccc21	1.4	3.4	0.5	8.7*	1.4	6.8
Cc1ccc(NC(=O)CN(C)S(=O)(=O)c2ccc(Br)cc2)cc1C	-1.7	-12.5	0.1	1.3	.	.
CCOC(=O)NC(=S)C1CC/C(=C\c2ccccc2)C1=O (stereo not given)	-5.1	1.0	-0.7	-0.6	.	.
CCOc1ccc(C(C)NC(=O)c2ccc(F)cc2)cc1 (stereo not given)	0.4	5.2	0.0	-0.9	.	.
COC(=O)c1c(NC(=O)c2ccco2)sc(C(=O)Nc2cccc(C)c2)c1C	4.1	10.2	0.5	6.4*	-0.1	1.2
COCCCNC(=O)COc1ccc(C)c(C)c1	0.9	5.1	0.7	10.4*	0.1	-14.7
Cc1cc(C)n(-c2ccc(N3CCN(C(=O)COc4ccccc4)CC3)nn2)n1	3.1	16.7	1.4	-0.8	.	.
SMILES	TEAD-YAP block	MITF inh	FBW7 activator	GPR151 activ	GPR151 confirm	GPR119 ag
O=C(CCNS(=O)(=O)c1ccc2[nH]c(=O)ccc2c1)NCc1ccccc1	-6.5	3.6	-0.1	8.2*	0.2	3.1
CS(=O)(=O)N(CC(=O)Nc1cccc(F)c1)Cc1ccccc1	22.5	12.0	-0.2	6.3*	0.2	-0.6
O=C(c1ccc([N+](=O)[O-])cc1)N1CCC(C(=O)N2CCN(c3ccccc3)CC2)CC1	0.8	10.4	-0.1	11.3*	0.1	0.1
O=C(c1ccccc1F)N1CCN(Cc2ccccc2)CC1	8.0	3.2	0.1	-1.4	.	.
COc1ccc(C(=O)[C@H]2CCCN(C(=O)c3cn[nH]c3C)C2)cc1	10.8	0.4	0.1	-0.6	.	.
CCOC(=O)c1c(N)sc(-c2ccccc2)c1Cc1ccccc1	-1.3	-6.6	-0.1	0.6	.	.
CCOc1ccc2nc(NC(=O)c3cccs3)sc2c1	30.8	-11.6	0.0	-9.1	.	.
